# Assay outcomes deposited in PubChem by several laboratories.
# The list is not random: actives were taken first. Their share in the collection is about 2.8%.
# CF NFkB block = inhibitors of cystic fibrosis induced NF-kB | KKLEB NF-kB-GFP reporter, PAF-induced, GFP fluorescence overnight | hit rate 0.86% among 360,000 | AID 588850 | inhibition, % at 5 µM;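 active = at least 50% inhibition at 5 µM, scaled per plate between neutral and stimulator controls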;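 note: PAF is a Pseudomonas aeruginosa culture filtrate used as stimulus; plate controls were PAF-stimulated DMSO wells for no effect and unstimulated DMSO wells for full effect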
# MITF TRPM1 inh = reduces MITF-dependent TRPM1 promoter luciferase signal. SK-MEL-5 TRPM1 promoter luciferase, 24 h. AID 488899. hit rate 0.83% among 330,000. inhibition, % at 12.5 µM;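 active = mean inhibition across replicates of 60% or more, whatever share of single replicates reaches that level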
# HIF-2a block = HIF-2a inhibition | inhibition, % at 18.8 µM | hit rate 0.72% among 360,000 | 786-0 RCC cells HIF-2a reporter, luciferase luminescence, overnight | AID 624352;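 active = inhibition of the luminescence signal of 40% or more relative to plate controls, in a single-dose primary screen at 18.75 µM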
# KKLEB cytotox = CF airway cell cytotoxicity counter-screen | KKLEB CF airway cells viability, ATPlite luminescence, overnight; hits give low values; cells stimulated with P. aeruginosa culture filtrate | activity change (cytotoxicity), % at 5 µM | hit rate 0.36% among 360,000;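 active = corrected activity change at or below -50% at 5 µM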
# Peg3 prom inh = inhibitors of Peg3 promoter. HeLa PEG-Prom luciferase reporter, luminescence, overnight. inhibition, % at 20 µM. hit rate 1.7% among 360,000. AID 588405;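 active = inhibition of at least 50% at 20 µM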
# Beta2AR agonist = activates human beta-2 adrenergic receptor causing internalization. P07550. Am2.2-beta2AR cells, FAP receptor internalization, flow cytometry. response, % (test concentration not listed). hit rate 0.43% among 340,000. AID 504454;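 active = response above a set limit, near 3 SD of response in nonfluorescent compounds, cut at about 42% in these data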
# Target sequence (P07550 whole entry, looked up): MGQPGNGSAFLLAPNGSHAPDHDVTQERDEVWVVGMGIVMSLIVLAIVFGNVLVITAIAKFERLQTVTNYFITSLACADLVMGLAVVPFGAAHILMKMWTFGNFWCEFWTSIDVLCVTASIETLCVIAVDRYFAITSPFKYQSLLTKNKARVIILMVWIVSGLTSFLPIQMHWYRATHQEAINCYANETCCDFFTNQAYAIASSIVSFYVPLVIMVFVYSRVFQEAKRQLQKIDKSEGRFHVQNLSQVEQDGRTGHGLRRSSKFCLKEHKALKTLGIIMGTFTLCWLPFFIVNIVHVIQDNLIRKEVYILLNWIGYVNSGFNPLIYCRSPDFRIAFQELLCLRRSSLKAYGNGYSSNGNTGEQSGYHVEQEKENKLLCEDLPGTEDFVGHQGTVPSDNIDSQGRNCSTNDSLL
# B2AR ag CP1 = agonists of human beta-2 adrenergic receptor; hit rate 25% among 1,100; percent response (surface receptor), % at 10 µM; shares compounds with Beta2AR agonist; Am2.2-beta2AR cells, FAP surface receptor, flow cytometry; hits give low values;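 active = surface receptor percent response at or below 58%, roughly 3 SD from nonfluorescent compounds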
# B2AR FAP counter = fluorescence artifact in beta-2AR agonist FAP counterscreen | shares compounds with Beta2AR agonist | Am2.2 cells, FAP fluorogen flow cytometry; hits give low values | calls only at 10 µM | 1,100 tested, under 10 active | AID 588765;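 active = percent response below a set limit in fluorescence channel 1 and below 50% in channel 8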
# The depositor's hits bear a star; i = inactive; . = no result shown.
SMILES,CF NFkB block,MITF TRPM1 inh,HIF-2a block,KKLEB cytotox,Peg3 prom inh,Beta2AR agonist,B2AR ag CP1,B2AR FAP counter
CCn1c(SCC(N)=O)nc2cc(S(=O)(=O)N3CCOCC3)ccc21,9.4,-9.0,13.9,-0.3,-0.8,-1.7,.,.
Cc1cccc(-c2cc(C(=O)Nc3ccc4c(c3)OCCO4)c3ccccc3n2)c1,1.8,-8.0,-40.1,7.6,-10.3,17.1,.,.
COc1cccc(C2/C(=C(/O)c3ccc4c(c3)CC(C)O4)C(=O)C(=O)N2CCCn2ccnc2)c1 (stereo not drawn),19.6,-16.9,-30.6,-1.3,-0.3,-4.1,.,.
C=CCn1c(SCc2ccc(F)cc2)nnc1-c1sc2nc(C)cc(C)c2c1N,-14.4,-23.8,6.3,22.2,12.7,108.5*,28.5*,i
OC(C#Cc1ccccn1)c1cccs1 (stereo not drawn),0.8,9.7,-28.7,-6.4,-31.6,62.7*,117.6,i
CCOC(=O)N1CCN(c2ncnc3c2[nH]c2ccc(OC)cc23)CC1,10.1,9.0,2.8,-1.9,37.9,90.5*,124.2,i
O=C(CN1CCc2ccccc2C1)Nc1ccccc1Cl,4.9,-5.9,-15.1,0.2,-10.7,0.2,.,.
O=C(Oc1cccc(OC(=O)c2ccco2)c1)c1ccco1,-8.6,9.9,14.9,5.6,1.2,-1.8,.,.
Cc1ccc(NC(=O)c2cc(N3C(=O)C=CC3=O)ccc2Cl)cc1C,21.1,12.8,29.2,3.7,79.8*,78.8*,100.6,i
COc1cccc(OC)c1OCC(O)CN1CCN(c2ccccc2)CC1 (stereo not drawn),3.2,16.6,15.1,7.8,11.3,48.1*,126.2,i
CCc1ccc(OCCOCC(O)CNC(C)CC)cc1 (stereo not drawn),-19.9,1.2,12.3,-11.7,6.2,74.2*,102.5,i
Cc1ccc(S(=O)(=O)N2[C@@H](Cc3ccccc3)CO[C@H]2CC(=O)c2ccccc2)cc1,.,.,-21.2,.,.,.,.,.
C[C@@H]1CC[C@H](Cc2ccc(-n3cccc3)cc2)N1C(=O)OC(C)(C)C,9.2,.,-8.7,-8.7,-1.2,.,96.5,i
Cc1ccc(NC(=O)C(c2ccc(Cl)cc2)N2CCCCC2)cc1 (stereo not drawn),9.6,1.1,6.7,-10.4,-9.8,46.8*,35.8*,i
COc1ccc(C(=O)c2c(C)c3ccccc3n2CC(O)CNC(C)C)cc1 (stereo not drawn),14.6,29.3,20.3,-11.1,15.7,43.6*,120.2,i
CN(CC(=O)Nc1ccc(Cl)c(Cl)c1)CC(=O)N1CCc2ccccc21,11.2,.,-31.3,-2.8,16.0,.,.,.
O=C(CSc1ccc(-c2nc3ccccc3[nH]2)cn1)Nc1ccc(S(=O)(=O)N2CCCC2)cc1,-17.4,-13.3,-100.3,-2.3,-18.1,10.3,.,.
CCOC(=O)c1ccc(Oc2nc(N(C)C)nc(N(C)C)n2)cc1,5.5,-4.0,19.1,2.5,1.4,-15.2,.,.
Nc1[nH]c(C(=O)c2ccccc2)c(-c2ccccc2C(F)(F)F)c1C(=O)NCCc1cccs1,.,.,3.7,.,.,.,.,.
COc1ccc(-c2[nH]c(-c3ccc(C)cc3)nc2SCC(=O)Nc2nccs2)cc1,-14.1,16.9,2.9,0.9,32.3,-3.5,.,.
CC(C)[C@@H](C(=O)N[C@@H](CCc1ccc(O)cc1)C(=O)O)N(C)C(=O)[C@H](CO)NC(=O)[C@@H](O)[C@H](N)CCCCCCCCl,-6.8,.,8.2,-9.3,9.1,.,.,.
c1ccc(-c2nccc(-c3ccc(-n4cnc5ccccc54)cc3)n2)cc1,10.1,-3.6,-14.1,14.9,-27.8,71.4*,95.6,i
CC(C)(C)OC(=O)N1CCN(C(c2ccnc3ccccc23)c2nnnn2-c2ccc3c(c2)OCCO3)CC1 (stereo not drawn),.,.,-52.6,.,.,.,.,.
COc1ccc([C@H]2/C=C\CN(Cc3ccc(N(C)C)cc3)[C@@H](C)C(=O)N2Cc2ccc(F)cc2)cc1,10.9,-1.5,-7.8,-10.3,-70.4,113.2*,28.9*,i
COC(=O)C[C@H]1C=C[C@H](NC(=O)C2CCOCC2)[C@@H](CO)O1,.,.,-9.7,.,.,.,.,.
SMILES,CF NFkB block,MITF TRPM1 inh,HIF-2a block,KKLEB cytotox,Peg3 prom inh,Beta2AR agonist,B2AR ag CP1,B2AR FAP counter
O=C(Nc1ccc2oc(-c3ccc4ccccc4c3)nc2c1)c1ccc2c(c1)OCCO2,20.3,0.7,-77.5,-16.2,-14.8,42.9*,20.2*,i
O=C1CCN(Cc2nnnn2CC2CCCO2)c2ccccc2N1 (stereo not drawn),14.8,7.6,8.1,-10.5,11.4,42.2*,104.8,i
CSc1ncnc2c1ncn2CCCNCc1ccc2c(c1)OCO2,2.8,.,6.9,-5.3,-12.0,.,.,.
CC(C)C(N)c1csc(NC(=O)Nc2cccc(Cl)c2)n1 (stereo not drawn),13.0,.,-41.3,-28.9,23.5,.,.,.
CCOCc1nc(N)nc(N)c1-c1cccc(Cl)c1,-21.0,.,13.7,5.3,15.6,.,.,.
O=C(Cc1cccs1)Nc1cccc(-c2nnc(-c3ccco3)o2)c1,-23.5,-37.3,-117.3,-8.1,-43.8,-19.5,.,.
COc1ccccc1C(=O)Nc1ccc2c(c1)nc(CN1CCN(C(C)=O)CC1)n2C,-4.6,-15.5,-118.9,-3.2,-82.7,52.9*,113.3,i
C=CCn1c(-c2ccccc2)c[nH]c1=S,-0.3,-62.6,-264.1,0.6,-257.7,-0.2,.,.
Cn1cnnc1SCC(=O)n1c2ccccc2c2ccccc21,-1.2,-3.0,-1.2,2.6,-13.6,-10.9,.,.
O=C(c1[nH]c(C(F)(F)F)nc1-c1ccccc1)N1CCc2c([nH]c3ccccc23)C1,-5.2,.,10.8,-8.8,25.7,.,.,.
Cc1nc(NC(=O)CSc2nnc(-c3ccccc3)c(-c3ccccc3)n2)c(Cl)cc1Cl,-15.7,-5.6,-6.2,-13.8,-1.0,47.6*,73.3,i
CNc1cc(C)c(C#N)c2nc3ccccc3n12,-43.9,-12.4,10.2,-11.2,10.0,14.0,.,.
COc1ccccc1-c1csc(C(O)c2ccc(F)cc2)n1 (stereo not drawn),13.6,.,-33.6,-10.3,-23.8,.,.,.
O=C(C(c1ccccc1)c1ccccc1)N1CCN(c2ccccn2)CC1,11.6,3.6,11.9,-4.3,13.7,113.3*,15.6*,i
Cc1ccc(OCC(=O)Nc2ccc3c(c2)nc(CCN2CCN(C)CC2)n3C)cc1,5.3,3.0,7.6,6.7,2.6,1.0,94.5,i
Cc1ccc(S(=O)(=O)Nc2ccc(O)c3cccnc23)cc1,58.8*,21.7,84.2*,4.7,78.2*,9.2,104.4,i
